Source: PubChem BioAssay
GDH-TPI counter-1: inhibits GDH-TPI coupling enzymes, artifact for Mtb FBA screen; GDH-TPI coupled enzyme counterscreen, NADH absorbance; inhibition, % at 4.8 µM; hit rate 1.2% among 360,000; in the data active = inhibition above about 30%;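 note: 0% = DMSO wells and 100% = wells lacking the enzyme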
BoNT-F LC inh: blocks Botulinum neurotoxin F light chain protease. hit rate 0.22% among 360,000. inhibition, % at 10 µM. Multiplex microsphere protease cleavage assay, flow cytometry; in the data active = inhibition above about 35%, passing the limit was not always enough; inconclusive = no clear call, values can overlap the other calls; note: plate controls were buffer without enzyme for full effect and enzyme alone for no effect
Anthrax LF prot: anthrax lethal factor protease inhibition; P15917; multiplex microsphere protease cleavage assay, LF; inhibition, % at 10 µM; hit rate 0.12% among 360,000; AID 588501; in the data active = inhibition above about 30%; inconclusive = no clear call, values can overlap the other calls; note: plate controls were buffer without enzyme for full effect and enzyme alone for no effect
FBA Mtb inh: inhibitors of M. tuberculosis fructose-bisphosphate aldolase. P9WQA3. purified M. tuberculosis FBA, fluorescence read-out. inhibition, % at 1 µM. hit rate 2.3% among 360,000. AID 588726;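 note: 0% = vehicle and 100% = reference inhibitor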
Target sequence (P9WQA3 whole entry, looked up): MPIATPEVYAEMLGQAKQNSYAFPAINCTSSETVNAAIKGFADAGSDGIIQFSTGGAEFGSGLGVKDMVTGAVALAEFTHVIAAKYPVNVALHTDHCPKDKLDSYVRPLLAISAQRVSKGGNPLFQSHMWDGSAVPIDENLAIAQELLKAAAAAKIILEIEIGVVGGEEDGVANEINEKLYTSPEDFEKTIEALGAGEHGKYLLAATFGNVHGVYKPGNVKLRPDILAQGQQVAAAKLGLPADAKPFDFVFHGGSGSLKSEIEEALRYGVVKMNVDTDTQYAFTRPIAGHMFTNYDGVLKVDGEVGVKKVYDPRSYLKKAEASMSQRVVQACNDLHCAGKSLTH
BoNT-A LC inh2: blocks Botulinum neurotoxin A light chain protease; multiplex microsphere protease substrate cleavage, flow cytometry; inhibition, % at 10 µM; hit rate 0.17% among 360,000; AID 588499; in the data active = inhibition above about 30%; inconclusive = no clear call, values can overlap the other calls; note: plate controls were buffer without enzyme for full effect and enzyme alone for no effect
Autofluor counter: flagged as autofluorescent in microsphere protease counterscreen | hit rate 3.1% among 360,000 | compound autofluorescence counterscreen, microsphere flow cytometry; stronger effect = higher value | AID 624483 | fluorescence intensity (no concentration beside the values); in the data active = fluorescence intensity above about 16000; inconclusive = no clear call, values can overlap the other calls
Mtb FBA inh conf: Mtb FBA inhibition, confirmed; hit rate 78% among 5,600; shares compounds with FBA Mtb inh; inhibition, % at 1 µM; purified M. tuberculosis FBA, fluorescence read-out;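 note: 0% = vehicle wells and 100% = reference inhibitor wells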
GDH-TPI counter-2: inhibits GDH-TPI coupling enzymes, flagging Mtb FBA hits. hit rate 81% among 5,600. inhibition, % at 1 µM. shares compounds with FBA Mtb inh. GDH-TPI coupled enzyme counterscreen, fluorescence; in the data active = inhibition above about 10%
* marks the source's active call; other numbers are inactive results. A selection: hits, their analogues and other compounds. The true share with any hit is near 6.7%. Cut-off read from the data, not from the text of the source, unless noted: active = inhibition above about 27%; inactive = the rest.

Results for COc1ccc(N2CC(NS(=O)(=O)c3cccnc3)CC2=O)cc1OC (stereo unspecified) ?
GDH-TPI counter-1: 1; BoNT-F LC inh: 4; Anthrax LF prot: 2; FBA Mtb inh: 30*; BoNT-A LC inh2: 0; Autofluor counter: 6389; Mtb FBA inh conf: 106*; GDH-TPI counter-2: 77*

How did CCSc1nnc(-c2ccc(S(=O)(=O)N3CCOCC3)cc2)n1C do in these assays?
GDH-TPI counter-1: 10; BoNT-F LC inh: 12; Anthrax LF prot: 3; FBA Mtb inh: 30*; BoNT-A LC inh2: 3; Autofluor counter: 3218; Mtb FBA inh conf: active; GDH-TPI counter-2: active

How did COc1ccc(C2CC(c3ccccc3)=NN2C(=O)c2ccc(F)cc2)cc1 (stereo unspecified) do in these assays?
GDH-TPI counter-1: 6; BoNT-F LC inh: -13; Anthrax LF prot: -3; FBA Mtb inh: 1; BoNT-A LC inh2: 0; Autofluor counter: 4047

Results for Cc1cc2[nH]c(=O)c(=O)[nH]c2cc1S(=O)(=O)NC1CCC(C)CC1 (stereo unspecified) ?
GDH-TPI counter-1: 14; BoNT-F LC inh: 4; Anthrax LF prot: 0; FBA Mtb inh: 29*; BoNT-A LC inh2: -1; Autofluor counter: 4527; Mtb FBA inh conf: 191*; GDH-TPI counter-2: 188*

Results for COc1ccc(-c2ncccc2O)cc1 ?
GDH-TPI counter-1: 0; BoNT-F LC inh: -7; Anthrax LF prot: 0; FBA Mtb inh: 40*; BoNT-A LC inh2: 0; Autofluor counter: 2533; Mtb FBA inh conf: 88*; GDH-TPI counter-2: 91*

How did C=CCn1c(-c2cc3c(s2)CCC(CC)C3)n[nH]c1=S (stereo unspecified) do in these assays?
GDH-TPI counter-1: -1; BoNT-F LC inh: -5; Anthrax LF prot: -6; FBA Mtb inh: 84*; BoNT-A LC inh2: 0; Autofluor counter: 4441; Mtb FBA inh conf: 170*; GDH-TPI counter-2: 137*

What do the screens show for `COc1cc2cc(CN(CCO)S(=O)(=O)c3ccccc3Cl)c(=O)[nH]c2cc1OC`?
GDH-TPI counter-1: 33*; BoNT-F LC inh: -2; Anthrax LF prot: -2; FBA Mtb inh: 49*; BoNT-A LC inh2: inconclusive; Autofluor counter: 16702*; Mtb FBA inh conf: 118*; GDH-TPI counter-2: 101*

Results for CCOC(=O)Cn1c(=O)oc2cc(S(=O)(=O)Nc3cc(Cl)ccc3OC)ccc21 ?
GDH-TPI counter-1: -13; BoNT-F LC inh: -3; Anthrax LF prot: 2; FBA Mtb inh: -1; BoNT-A LC inh2: 0; Autofluor counter: 5601

How did COc1ccc(NC(=O)C2c3ccccc3OCC(=O)N2Cc2ccc3c(c2)OCO3)cc1 (stereo unspecified) do in these assays?
BoNT-F LC inh: 1; Anthrax LF prot: -1; BoNT-A LC inh2: 0; Autofluor counter: 5536

Results for COC(=O)CSc1nnc(CCc2nc3ccccc3[nH]2)n1C ?
GDH-TPI counter-1: 2; BoNT-F LC inh: 9; Anthrax LF prot: 1; FBA Mtb inh: 3; BoNT-A LC inh2: 0; Autofluor counter: 10061

Results for COCCNC(=O)/C(C#N)=C\c1ccc(CNC(=O)C(=O)Nc2ccc(C)c(C)c2)o1 ?
GDH-TPI counter-1: 22; BoNT-F LC inh: 1; Anthrax LF prot: -2; FBA Mtb inh: -1; BoNT-A LC inh2: 0; Autofluor counter: 2420

What do the screens show for `CCCCc1c(C)c(C#N)c2[nH]c3ccccc3n2c1=O`?
GDH-TPI counter-1: 10; BoNT-F LC inh: -2; Anthrax LF prot: -1; FBA Mtb inh: 77*; BoNT-A LC inh2: 0; Autofluor counter: 3012; Mtb FBA inh conf: -4; GDH-TPI counter-2: -5

What do the screens show for `O=C(c1ccc2nc3ccccc3c(=O)n2c1)N1CCN(Cc2ccc3c(c2)OCO3)CC1`?
GDH-TPI counter-1: 4; BoNT-F LC inh: 6; Anthrax LF prot: 2; FBA Mtb inh: 69*; BoNT-A LC inh2: 2; Autofluor counter: 9756; Mtb FBA inh conf: -4; GDH-TPI counter-2: -10

How did Cc1cc(OCC(=O)NC2CC2)c2c(C)c(C)c(=O)oc2c1 do in these assays?
GDH-TPI counter-1: 14; BoNT-F LC inh: 0; Anthrax LF prot: -3; FBA Mtb inh: 76*; BoNT-A LC inh2: 0; Autofluor counter: 5096; Mtb FBA inh conf: 53*; GDH-TPI counter-2: 45*

Results for CCC(C)c1ccc(S(=O)(=O)N2CCN(CC(O)CN3CCOCC3)CC2)cc1 (stereo unspecified) ?
GDH-TPI counter-1: 1; BoNT-F LC inh: 12; Anthrax LF prot: -2; FBA Mtb inh: -2; BoNT-A LC inh2: 2; Autofluor counter: 7877
